Only some compounds are listed: those with a hit (about 5.8% of all), similar ones and a draw of the others.
uPA surface inh: blocks generation of uPA at the cell surface. cell surface uPA generation assay, qHTS. Potency, µM (top dose mostly 38.3 µM), inactives show at the highest dose activity change, negative = inhibition, hits mostly inhibitors. hit rate 0.31% among 330,000; active = well fitted inhibition curve with a large enough effect; inconclusive = small, poorly fitted or top-dose-only effect; inactive = no such curve, though single readings can be large or run the other way; tested in mouse RAW 264.7 cells; note: potency is the fitted concentration of half-maximal effect; % is set by controls: 0 for no effect and ±100 for the full control effect; nearly all actives have a fitted effect of over 55% in size
TRPV1 ag: activates the human vanilloid receptor TRPV1 | activation, % at 8.33 µM | TRPV1-expressing cells, Fluo-8 calcium influx, agonist mode | hit rate 0.19% among 320,000 | Q8NER1 | AID 540275; in the data active = activation above about 80%; inconclusive = between about 30% and that limit; note: 0% is about no effect
Target sequence (Q8NER1 whole entry, looked up): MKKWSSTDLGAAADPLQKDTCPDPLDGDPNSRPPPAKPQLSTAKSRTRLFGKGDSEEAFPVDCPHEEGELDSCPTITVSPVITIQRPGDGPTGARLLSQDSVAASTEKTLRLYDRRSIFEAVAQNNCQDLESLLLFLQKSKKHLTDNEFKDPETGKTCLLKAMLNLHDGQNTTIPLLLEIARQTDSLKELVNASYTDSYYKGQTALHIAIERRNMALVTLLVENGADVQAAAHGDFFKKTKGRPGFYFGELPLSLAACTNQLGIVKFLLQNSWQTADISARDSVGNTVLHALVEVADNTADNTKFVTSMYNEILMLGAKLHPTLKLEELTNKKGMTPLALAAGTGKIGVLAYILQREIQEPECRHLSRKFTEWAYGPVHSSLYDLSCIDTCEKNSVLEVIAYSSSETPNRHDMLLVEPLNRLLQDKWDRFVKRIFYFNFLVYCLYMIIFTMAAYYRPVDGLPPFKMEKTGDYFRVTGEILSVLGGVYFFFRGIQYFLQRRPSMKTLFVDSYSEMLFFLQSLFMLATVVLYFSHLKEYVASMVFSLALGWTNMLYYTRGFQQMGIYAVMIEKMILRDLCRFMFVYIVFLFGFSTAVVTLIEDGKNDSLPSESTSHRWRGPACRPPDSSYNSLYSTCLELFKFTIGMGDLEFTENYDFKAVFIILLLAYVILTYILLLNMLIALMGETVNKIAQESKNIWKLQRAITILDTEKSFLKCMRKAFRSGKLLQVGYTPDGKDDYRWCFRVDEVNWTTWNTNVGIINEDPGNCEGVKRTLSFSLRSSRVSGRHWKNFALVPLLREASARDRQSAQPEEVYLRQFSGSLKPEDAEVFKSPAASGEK
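TRPV1-expressing cells were cultured overnight at 35.5C and loaded with Fluo-8 calcium dye for 40 to 90 min at room temperature. After a 10 s baseline, compound was added and calcium influx was read kinetically for 3 min (ex 480/em 520 nm).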
TRPV1 potentiator: human TRPV1 potentiation; hit rate 0.02% among 320,000; Q8NER1; TRPV1-expressing cells, Fluo-8 calcium influx, capsaicin EC20 potentiation; AID 540277; potentiation, % at 8.33 µM; in the data active = potentiation above about 80%; inconclusive = between about 30% and that limit; note: 0% is about no effect
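Fluo-8 calcium influx in TRPV1-expressing cells, kinetic read (ex 480/em 520 nm). Compound added and read 3 min for agonist activity, followed by capsaicin at EC20 final and 2 min further read for enhancement.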
VP16 counter: inhibits Gal4-VP16 luciferase reporter, ROR gamma counter-screen | Drosophila S2 Gal4-VP16 UAS-luciferase, luminescence, 20 h | Potency, µM (doses to about 53.6 µM), for inactives: top-dose activity, negative = inhibition, usual class: inhibitors | hit rate 3.5% among 310,000 | AID 2546;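 note: Gal4-VP16 expression switched on by copper sulfate through the metallothionein promoter; potency is the fitted concentration of half-maximal effect; % is set by controls: 0 for no effect and ±100 for the full control effect; nearly all actives have a fitted effect of over 50% in size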
RORgamma inh: ROR gamma (mouse) transcription inhibition; P51450; Drosophila S2 Gal4-RORgamma UAS-luciferase reporter, 20 h; Potency, µM (top dose mostly 53.6 µM), for inactives: at the top dose activity change, negative = inhibition, most hits filed as inhibitors; hit rate 5.4% among 310,000; AID 2551; note: potency is the fitted concentration of half-maximal effect; % is set by controls: 0 for no effect and ±100 for the full control effect; nearly all actives have a fitted effect of over 60% in size
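Drosophila Schneider cells stably carrying a metallothionein-driven Gal4 DBD–ROR gamma fusion and a UAS-Photinus luciferase reporter were exposed to compound for 1 hr, then induced with copper sulfate (700 uM final) for 20 hr at ambient temperature before luminescence reading.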
The depositor's hits bear a star; ? = inconclusive; . = no result shown; [ ] = another dose, or the depositor's remark. Unless noted, calls come from the whole dose curve; as a rule, active = well fitted curve in the direction sought with a large enough effect; inconclusive = small, poorly fitted or top-dose-only effect, or another doubt; inactive = no such curve, though single readings can be large; an effect the other way counts as inactive or inconclusive.

SMILES	uPA surface inh	TRPV1 ag	TRPV1 potentiator	VP16 counter	RORgamma inh
COc1cc(/C=C\C(=O)N2CCC=CC2=O)cc(OC)c1OC	.	.	.	5µM*	5µM*
O=C(CCc1cn(Cc2ccc(F)cc2)c2ccccc12)N1CCOCC1	6%	?	-4	?	11%
O=S(=O)(c1ccc(NC(=S)NN=C2CCCCC2)cc1)N1CCOCC1	0%	2	-5	?	8.9µM*
CC(C)c1nnc(NC(=O)c2nc(S(=O)(=O)Cc3ccccc3F)ncc2Cl)s1	?	0	?	3.5µM*	7.9µM*
COC(=O)N1[C@H](C)C=C[C@]1(Cc1ccccc1)C(=O)NCc1ccc(C)o1	.	.	.	-23%	10%
COc1ccc(-n2c(-c3ccc(C)cc3)n[nH]c2=S)cc1	2%	12	-17	3.2µM*	1.4µM*
O=C(NNC(=O)c1cccnc1SCc1cccc([N+](=O)[O-])c1)c1ccccn1	-7%	-4	19	5µM*	3.5µM*
O=C(NNC(=S)NC(=O)c1ccccc1Cl)c1cccc([N+](=O)[O-])c1	9%	-3	21	?	?
Cc1[nH]c2ccccc2c1CN1CCc2ccccc2C1	0%	1	10	?	11µM*
Clc1ccc(Nc2cc(-c3ccccc3)nc3ncnn23)cc1	-5%	0	6	-3%	-44%
COc1cccc(CNC(=O)C2CCN(C(=O)N3CC(C)Oc4ccccc43)CC2)c1 (stereo unspecified)	-6%	17	-31	5%	13%
Cn1[nH]c(-c2ccccc2)c(/C=N/O)c1=O	0%	-2	26	0.89µM*	3.5µM*
CCOC(=O)[C@]1(C(NC(=O)OC)c2ccccc2)CCCC1=O (stereo partly specified)	.	.	.	-1%[10 µM]	-4%[10 µM]
CCOC(=O)CNC(=O)CSc1nnc(NC(=O)c2ccc3c(c2)OCO3)s1	-10%	0	-8	?	7.1µM*
NC(=S)N/N=C\c1ccccc1OCc1ccccc1	-12%	-1	-5	3.5µM*	2.2µM*
CSCC[C@H](NC(=O)[C@@H](NC(=O)[C@H](CCC(=O)O)NC(=O)[C@H](CCSC)NC(=O)[C@H](CC(N)=O)NC(=O)[C@H](CCC(=O)O)NC(=O)[C@H](CC(N)=O)NC(=O)[C@H](CO)NC(=O)[C@H](C)N)[C@@H](C)O)C(=O)O	.	.	.	1%	3%
C=CCn1c(-c2csc3ccccc23)n[nH]c1=S	.	0	-2	6.3µM*	3.5µM*
N#C/C(=C\c1cccnc1)c1ccc([N+](=O)[O-])cc1	-11%	?	-30	13µM*	?
CCCC(NC(=O)CCc1c(C)c2cc3c4c(oc3c(C)c2oc1=O)CCCC4)C(=O)O (stereo unspecified)	-10%	1	-1	-23%	0.79µM*
Cc1cc([N+](=O)[O-])nn1CC(=O)Nc1ccc(F)cc1	-1%	19	-22	-17%	-31%
CC(OCc1ccccc1)C(NC(=O)OC(C)(C)C)C(=O)NC1COC2CC(n3cc(F)c(=O)[nH]c3=O)OC12 (stereo unspecified)	.	.	.	0%	-25%
Cc1cccc(NC(=O)CNC(=O)COc2cccnc2[N+](=O)[O-])c1C	2%	-1	-1	.	.
CC(C)(C)NC(=O)C(c1ccncc1)N(C(=O)Cn1nnc(-c2ccc(F)cc2)n1)c1ccccc1F (stereo unspecified)	6%	1	2	-27%	13µM*
Clc1nnc(N/N=C/c2ccccc2)c2ccccc12	.	-1	-1	?	10µM*
Cc1ccccc1NS(=O)(=O)c1ccc(C)c(NS(C)(=O)=O)c1C	1%	-3	5	2%	10%
SMILES	uPA surface inh	TRPV1 ag	TRPV1 potentiator	VP16 counter	RORgamma inh
COc1ccc(N2C(C)=CS/C2=C(/C#N)c2nnc(N3CCOCC3)n2-c2ccccc2)cc1	-12%	1	28	0%	13µM*
C[C@H](NC(=O)[C@@H](N)Cc1ccc(O)cc1)C(=O)NCC(=O)N[C@H]1CSSC[C@@H](C(=O)O)NC(=O)[C@H](CO)NC(=O)[C@H]([C@@H](C)O)NC(=O)[C@H](Cc2ccccc2)NC(=O)[C@H]([C@@H](C)O)NC(=O)[C@H](CCCCN)NC(=O)[C@@H](Cc2c[nH]c3ccccc23)NC(=O)[C@H](Cc2ccccc2)NC(=O)[C@H](Cc2ccccc2)NC(=O)[C@H](CC(N)=O)NC(=O)[C@H](CCCCN)NC1=O	.	.	.	2%	-2%
COC(=O)CSc1nnc(-c2sc3cc(OC)ccc3c2Cl)n1C	4%	6	7	-2%	11µM*
CCCOc1ccc(/C=N/Nc2ccccn2)cc1OC	-1%	3	1	2%	9%
Cc1ccc(C)c(S(=O)(=O)Nc2cc(SCC(=O)O)c(O)c3ccccc23)c1	-17%	2	25	14µM*	-30%[10 µM]
Cc1cc(Nc2ccccc2F)n2nc(C)nc2n1	18%	-1	-2	-6%	-18%
COn1c2c(c3c4nonc4ccc31)CCCC2	-20%	-2	3	13%	16%
Cc1ccc(-n2nc3c(N4CCC(C(=O)NCc5ccccc5C)CC4)nnc(C)c3c2C)cc1	?	?	1	?	13µM*
COc1ccc(/C=N/NC(=O)c2cc(-c3ccccc3OC)nc3ccccc23)cc1COC(C)=O	1%	3	-2	8%	10%
O=C(COC(=O)C1CCC1)NCc1ccccc1Cl	1%	6	-2	-6%	-5%
C/C(=N\NC(=O)CSc1nc(C)cc(C)n1)c1ccc([N+](=O)[O-])cc1	0%	-2	9	-1%	-15%
O=c1c2cc3c(cc2[nH]c(=S)n1Cc1ccco1)OCO3	-4%	21	-13	?	-9%
CS(=O)(=O)N(CC(=O)N1CCN(c2cccc(Cl)c2)CC1)c1cccc(F)c1	-6%	12	-6	.	?
COc1cc(OC)c(C2=NOC(C(=O)N3CCCc4ccccc43)C2)cc1Cl (stereo unspecified)	.	5	-1	4.5µM*	5.6µM*
N#CCCN(C(=O)COC(=O)c1nc(Cl)ccc1Cl)c1ccccc1	0%	-1	-25	.	.
CC(C)(C)n1nnnc1C(c1ccc(Cl)cc1)N(Cc1cccnc1)Cc1ccco1 (stereo unspecified)	-5%	?	5	-3%	?
